{
  "source": "PubChem BioAssay AID894",
  "about": "(National Center for Advancing Translational Sciences (NCATS), 2007)",
  "note": "“And” between values parts separate entries of the source, which are not always exact repeats. Identical values can stand only once. Out of some 150,000 compounds screened, about 6,500 (4.3%) were called active. Another 12% or so got no clear call; they are omitted. Only a selection was taken, and actives are over-represented in it overall. Where a structure was tested more than once in an assay, its records may differ in their call. Unmarked numbers belong to inactive results. The call rests on the fitted dose curve; in most records, active means well fitted inhibition curve with a large enough effect (not every such curve was filed as active); inconclusive means small, poorly fitted or top-dose-only effect, or another doubt; inactive means no such curve, though single readings can be large or run the other way. On the % scale 0 is the no-effect control and ±100 the full control effect; potency means the concentration at half of the fitted maximal effect.",
  "data": [
    {"target": "15-hydroxyprostaglandin dehydrogenase [NAD(+)] (Homo sapiens) (UniProt P15428)", "sequence (P15428 whole entry, looked up)": "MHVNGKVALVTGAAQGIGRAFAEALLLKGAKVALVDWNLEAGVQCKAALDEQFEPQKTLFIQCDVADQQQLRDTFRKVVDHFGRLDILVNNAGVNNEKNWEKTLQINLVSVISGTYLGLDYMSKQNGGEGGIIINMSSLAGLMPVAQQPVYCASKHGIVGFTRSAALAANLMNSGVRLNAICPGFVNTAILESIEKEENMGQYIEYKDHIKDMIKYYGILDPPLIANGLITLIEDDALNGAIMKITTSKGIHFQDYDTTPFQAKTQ", "assay": "qHTS Assay for Inhibitors of HPGD (15-Hydroxyprostaglandin Dehydrogenase)", "conditions": "purified HPGD, NADH fluorescence kinetic, PGE2 substrate; activity change, negative = inhibition: hits give low values", "procedure,_shortened": "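20 nM HPGD preincubated 15 min at room temperature with compound in 50 mM Tris-HCl pH 8, 0.01% Tween 20. Started with 1 mM NAD+ and 30 uM prostaglandin E2; NADH fluorescence (360/450 nm) read 5 times over 30-s intervals, last minus first.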", "values": [
      {"smiles": "COc1ccc(OC(C)C(=O)NCCc2nc3ccccc3[nH]2)cc1", "note": "(stereo not given)", "activity change, negative = inhibition": "-0.239%"},
      {"smiles": "O=C(Nc1nc2cc3c(cc2s1)OCCO3)c1cccc(S(=O)(=O)N2CCOCC2)c1", "activity change, negative = inhibition": "-10.8%"},
      {"smiles": "CCN(CC)c1ccc2oc(=O)c(C)nc2c1", "activity change, negative = inhibition": "-16.7%"},
      {"smiles": "CC(C)(C)C1CCc2c(sc3nc(SCC(N)=O)nc(N)c23)C1", "note": "(stereo not given)", "Potency": "28.2 µM (active)"},
      {"smiles": "Cc1ccc(NC(=O)CSCC(=O)NC2CCCCC2)cc1", "Potency": "15.8 µM (active)"},
      {"smiles": "O=C(CSCc1ccc(Cl)cc1)N1CCN(Cc2ccc3c(c2)OCO3)CC1", "activity change, negative = inhibition": "-13.7%"},
      {"smiles": "O=C1CC(Sc2ncn[nH]2)C(=O)N1c1ccccc1", "note": "(stereo not given)", "Potency": "12.6 µM (active)"},
      {"smiles": "COc1ccc(S(=O)(=O)NC(C)C(=O)Nc2cccc([N+](=O)[O-])c2)cc1", "note": "(stereo not given)", "activity change, negative = inhibition": "-10.4%"},
      {"smiles": "Cc1ccccc1NC(=S)N(CCCN1CCOCC1)Cc1cccs1", "activity change, negative = inhibition": "8.96%"},
      {"smiles": "CC(=O)NC1C(OCc2ccccc2)OC(COC(C)=O)C(OC(C)=O)C1OC(C)=O", "note": "(stereo not given)", "activity change, negative = inhibition": "-0.385%"},
      {"smiles": "CC(CNC(=O)c1ccc(Br)o1)NC(=O)c1ccc(Br)o1", "note": "(stereo not given)", "activity change, negative = inhibition": "-8.51%"},
      {"smiles": "Cc1ccc(NC(=O)O[C@@H]2C(=O)c3cc(Br)ccc3O[C@H]2c2ccc3c(c2)OCO3)cc1Br", "activity change, negative = inhibition": "-8.38%"},
      {"smiles": "CCc1ccc(NC(=O)C(C)OC(=O)/C=C/c2cccc([N+](=O)[O-])c2)cc1", "note": "(stereo not given)", "activity change, negative = inhibition": "-2.79%"},
      {"smiles": "COc1cc(OC)cc(C(=O)Nc2ccc(S(=O)(=O)Nc3cc(C)on3)cc2)c1", "activity change, negative = inhibition": "-20.6%"},
      {"smiles": "COC(=O)c1ccc(C(=O)OC)c(NC(=S)N2CCN(c3ccc(F)cc3)CC2)c1", "activity change, negative = inhibition": "-14.5%"},
      {"smiles": "CCOC(=O)NCc1ccc2c(c1)OCO2", "activity change, negative = inhibition": "-9.86%"},
      {"smiles": "C=C/C1=C/Cc2ccccc2[C@H](C[N+](=O)[O-])C(C(=O)OC)(C(=O)OC)C1", "activity change, negative = inhibition": "-16.5%"},
      {"smiles": "O=C(OC1CCOC1=O)c1cccc(S(=O)(=O)Nc2ccc(F)cc2)c1", "note": "(stereo not given)", "activity change, negative = inhibition": "-0.633%"},
      {"smiles": "Cc1ccc2nsnc2c1NC(=O)c1ccccc1[N+](=O)[O-]", "activity change, negative = inhibition": "-15.8%"},
      {"smiles": "CC(=O)NS(=O)(=O)c1ccc(NC(=O)C2C3C=CC(C3)C2C(=O)O)cc1", "note": "(stereo not given)", "activity change, negative = inhibition": "-3.59%"},
      {"smiles": "Cc1nc2ccc(S(=O)(=O)NC(C(=O)N3CCCCCC3)C(C)C)cc2s1", "note": "(stereo not given)", "activity change, negative = inhibition": "-2.12%"},
      {"smiles": "COc1ccc(-n2c(=S)[nH]c3sc4c(c3c2=O)CCc2ccccc2-4)cc1", "Potency": "12.6 µM (active)"},
      {"smiles": "CCc1c(C)nc(N2CCN(Cc3ccccc3)CC2)[nH]c1=O", "activity change, negative = inhibition": "-6.13%"},
      {"smiles": "CN(C)c1ccc(/C=N/N(Cc2ccccc2)c2ccccc2)cc1", "activity change, negative = inhibition": "-11.9%"},
      {"smiles": "O=C(CCN1C(=O)c2ccccc2C1=O)NNC(=O)c1ccc(Cl)cc1Cl", "activity change, negative = inhibition": "-7.71%"},
      {"smiles": "Cc1cc(C(C)(C)C)cc(C)c1N", "activity change, negative = inhibition": "2.4%"},
      {"smiles": "C[C@H]1Cc2c(-c3ccccc3)nc3c(c2CO1)CN(C(=O)C1CC1)CC3", "activity change, negative = inhibition": "-5.41%"},
      {"smiles": "Cc1nnnn1/C(=C\\c1ccccc1)C(=O)OCC(=O)N1CC2(C)CC1CC(C)(C)C2", "note": "(stereo not given)", "activity change, negative = inhibition": "-7.09%"},
      {"smiles": "COc1cc2c3c(c1)/C(=C1/SC(=S)NC1=O)C(=O)N3C(C)(C)C=C2C", "activity change, negative = inhibition": "-26.1%"},
      {"smiles": "CCCCNC(=O)CSc1nnc(-c2ccco2)n1C", "activity change, negative = inhibition": "-11.5%"},
      {"smiles": "CC(=O)CC(c1ccccc1)C1C(=O)Oc2ccccc2C1=O", "note": "(stereo not given)", "activity change, negative = inhibition": "-12.2%"},
      {"smiles": "COC(=O)C1=C(C(=O)OC)[C@@H]2N(C)c3ccccc3[C@@]23C[C@@H](C(=O)OC)N(S(=O)(=O)c2ccc(Br)cc2)C3=N1", "activity change, negative = inhibition": "0.758%"},
      {"smiles": "CNC(=S)NNC(=O)c1sccc1OCc1ccccc1", "activity change, negative = inhibition": "1.03%"},
      {"smiles": "CCOC(=O)CNC(=O)CSc1nc2cccnc2n1CC", "activity change, negative = inhibition": "-17.6%"},
      {"smiles": "Cc1ccc(/C=N/NC(=O)c2sccc2OCc2ccc(F)cc2)cc1", "Potency": "31.6 µM (active)"},
      {"smiles": "COc1ccc(C2CC(=O)n3c(nc4ccccc43)S2)cc1OC", "note": "(stereo not given)", "activity change, negative = inhibition": "-12.6%"},
      {"smiles": "Cn1ncc2c(Nc3cccc4ccccc34)ncnc21", "activity change, negative = inhibition": "-9.06%"},
      {"smiles": "Cc1ccc(SCCC(=O)NC(C(C)C)C(C)C)cc1", "Potency": "7.94 µM (active)"},
      {"smiles": "CCn1cc(CNC(=O)c2cc([N+](=O)[O-])c(C)c([N+](=O)[O-])c2)cn1", "activity change, negative = inhibition": "-7.17%"},
      {"smiles": "Cc1nn(C)c(Oc2ccccc2)c1[N+](=O)[O-]", "activity change, negative = inhibition": "-7.95%"},
      {"smiles": "CC(C)CCNC(=O)c1cccnc1Sc1ccccc1", "activity change, negative = inhibition": "-7.91%"},
      {"smiles": "COCCn1c(=NC(=O)c2ccccc2[N+](=O)[O-])sc2cc(S(C)(=O)=O)ccc21", "activity change, negative = inhibition": "-11.2%"},
      {"smiles": "Brc1cccc(-c2nnc3n2CCC3)c1", "activity change, negative = inhibition": "-11.6%"},
      {"smiles": "CCOC(=O)C1=NO[C@@]2(C=C(Br)C(=O)[C@H]3O[C@H]32)C1", "activity change, negative = inhibition": "-23%"},
      {"smiles": "Cc1ccc(NN=Nc2nc3c([nH]2)c(=O)n(C)c(=O)n3C)cc1", "Potency": "22.4 µM (active)"},
      {"smiles": "CC(C)OC(=O)c1cc(NC(=O)C2C3CCC(O3)C2C(=O)O)cc(C(=O)OC(C)C)c1", "note": "(stereo not given)", "activity change, negative = inhibition": "-13.2%"},
      {"smiles": "C[C@H]1Cc2c(-c3ccccc3)nc3c(c2CO1)CN(S(=O)(=O)c1ccc(Cl)c2nonc12)CC3", "activity change, negative = inhibition": "-7.2%"},
      {"smiles": "Cc1cccc(NC(=S)N(CCN(C)C)C(C)c2ccco2)c1", "note": "(stereo not given)", "activity change, negative = inhibition": "-15.4%"},
      {"smiles": "C[N+]1(CC(O)COc2ccccc2)CCN(C(=O)c2ccc([N+](=O)[O-])cc2)CC1", "note": "(stereo not given)", "activity change, negative = inhibition": "-8.27%"},
      {"smiles": "Cc1ccc(/C=C(\\C#N)C(=O)Nc2cccc3ncccc23)o1", "Potency": "39.8 µM (active)"},
      {"smiles": "CCS(=O)(=O)N1Cc2ccccc2CC1C(=O)Nc1nc2ccc(F)cc2s1", "note": "(stereo not given)", "activity change, negative = inhibition": "-14%"},
      {"smiles": "CCOc1cc(/C=N/NC(=O)OC)ccc1OCCSc1ccc(Cl)cc1", "activity change, negative = inhibition": "-11.7%"},
      {"smiles": "Nc1ccc(Nc2ccccc2)cc1", "activity change, negative = inhibition": "-5.62%"},
      {"smiles": "CCc1c(C)sc(NC(=O)c2cccs2)c1C(N)=O", "Potency": "8.91 µM (active)"},
      {"smiles": "O=c1cc(O)nc(SCc2ccccc2Cl)[nH]1", "activity change, negative = inhibition": "-21.6%"},
      {"smiles": "O=C(NC1CCCC1)c1ccc(Br)s1", "Potency": "3.55 µM (active)"},
      {"smiles": "COc1ccc(C(=O)O/N=C(\\N)Cc2ccc(Cl)cc2Cl)cc1OC", "activity change, negative = inhibition": "-15.7%"},
      {"smiles": "CCCCCC(O)c1cccc(OCc2ccc3ccccc3n2)c1", "note": "(stereo not given)", "Potency": "14.1 µM (active)", "activity change, negative = inhibition": "-26.2% and -5.68%"},
      {"smiles": "CCCNC(=O)c1ccccc1NC(=O)CSCc1ccc(OC)cc1", "activity change, negative = inhibition": "-5.31%"}
    ]}
  ]
}
